Inconclusive results are not listed. Active and inactive are the calls of the source. Unless noted, calls follow the shape of the dose curve; as a rule, active = well fitted curve in the direction sought with a large enough effect; inconclusive = small, poorly fitted or top-dose-only effect, or another doubt; inactive = no such curve, though single readings can be large; an effect the other way counts as inactive or inconclusive.

Assay [1] is described as follows: P-glycoprotein substrates identified in KB-3-1 adenocarcinoma cell line, qHTS therapeutic library screen (AID 1346986). Also: nearly all actives have a fitted effect of over 60% in size.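 Also: potency is read from the fitted curve at half-maximal effect; potency is for cytotoxicity meaning loss of cell viability.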 In outline: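 Using luminescence to quantify ATP, parental and P-gp-overexpressing KB cells were compared after 72 h compound titration. KB-8-5-11 was also run with the P-gp inhibitor tariquidar.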
(In qHTS, concentration-response curves come from the screen itself.)

Assay [2] is described as follows: P-glycoprotein substrates identified in KB-8-5-11 adenocarcinoma cell line, qHTS therapeutic library screen (AID 1346987). Also: nearly all actives have a fitted effect of over 65% in size. Also: potency is read from the fitted curve at half-maximal effect. In outline:
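Human cervical adenocarcinoma KB-8-5-11 cells, selected in colchicine to over-express P-gp and assayed without it, were exposed for 72 h to titrated compounds. An ATP-based luminescent viability signal gave AC50.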

A short description of assay [3]: qHTS to identify inhibitors of the type 1 interferon - major histocompatibility complex class I in skeletal muscle: primary screen against the NCATS Mechanism Interrogation Plate v5.0 (MIPE) Libary (AID 1347411). Also: nearly all actives have a fitted effect of over 65% in size. Also: potency is read from the fitted curve at half-maximal effect. The procedure, abridged:
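IFN-beta-driven (4 ng/ml) HLA-B-HiBit expression in CRISPR-tagged C25cl48 myoblasts; compounds 11-pt, 1:3, max 46 uM, 24 hr exposure; lytic NanoLuc complementation luminescence.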

The nature of assay [4]: Primary qHTS for inhibitors of nuclear receptor binding SET domain protein 2 (NSD2) in an RCH-ACV wild type WT cells (2C) (AID 1645877). Also: nearly all actives have a fitted effect of over 70% in size. Also: potency is read from the fitted curve at half-maximal effect.
The target in assay [5] is Glutathione peroxidase 1 (Homo sapiens) (UniProt P07203). In words: Primary qHTS Assay for Inhibitors of Recombinant Selenoprotein Glutathione Peroxidase 1 (GPX1) (AID 1845191). Also: nearly all actives have a fitted effect of over 65% in size. The procedure, abridged:
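GPX1 10 nM, GR 100 nM, GSH 1 mM, NADPH 0.5 mM, CHP 0.5 mM (final). 30-min cpd preincubation, RT. Ex340/Em450 read t=0, t=15 min.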

Assay [6] has as its target Phospholipid hydroperoxide glutathione peroxidase GPX4 (Homo sapiens) (UniProt P36969). As to the kind of experiment: Primary qHTS Assay for Inhibitors of Recombinant Selenoprotein Glutathione Peroxidase 4 (GPX4) (AID 1845192). Also: nearly all actives have a fitted effect of over 65% in size. To be noted: outcome: dose series up to 50 µM unless noted. In outline:
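qHTS, GR-coupled: GPX4 200 nM + cpd 30 min RT → GSH 1 mM, NADPH 0.5 mM, GR 100 nM → CHP 0.5 mM start; fluor 340/450 at t0 and t15 min; no-enzyme wells as control.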

Assay [7] can be described thus: qHTS drug screen for cell cycle checkpoint inhibitors in PARPi-resistant BRCA-mutant ovarian cancer cell lines. (AID 1963452; calls by dose curve; also: potency is read from the fitted curve at half-maximal effect). The following applies: PEO1/OlaR viability, CellTiter-Glo luminescence, 96 h; for Z-AUC: stronger effect = lower value. In outline: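 PEO1, PEO4 and PEO1/OlaR ovarian cancer cells, 600 per well, exposed 96 h at 37C to a dilution series. Viability read by CellTiter-Glo luminescence, normalized to DMSO and empty wells; activity summarized as Z-AUC.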

Assay [8] is described as follows: Primary qHTS for inhibitors of nuclear receptor binding SET domain protein 2 (NSD2) in an isogenic RCH-ACV NSD2 p.E1099K mutant (9B) (AID 1645876). Also: nearly all actives have a fitted effect of over 70% in size. Also: potency is read from the fitted curve at half-maximal effect.
Assay [9] addresses Calcium and integrin-binding protein 1 (Homo sapiens) (UniProt Q99828). As to the kind of experiment: Primary qHTS for Identification of Calcium Integrin Binding Protein 1 (CIB1) Competitor (AID 1508620).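 Also: GST tagged CIB1 binding a fluorescein labelled alphaIIb integrin peptide tracer; top concentration of the series differs between compounds.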 In outline: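 Fluorescence polarization competition: CIB1-GST (1 uM final) preincubated with compound 15 min at room temperature, then FITC-labeled alphaIIb peptide (100 nM final) added for another 15 min. Polarization read at Ex 480/Em 540.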

[10] abbreviates: measured here: PEO1 parental Z-AUC.

Sequence of Calcium and integrin-binding protein 1 (Homo sapiens) (Q99828 whole entry, looked up): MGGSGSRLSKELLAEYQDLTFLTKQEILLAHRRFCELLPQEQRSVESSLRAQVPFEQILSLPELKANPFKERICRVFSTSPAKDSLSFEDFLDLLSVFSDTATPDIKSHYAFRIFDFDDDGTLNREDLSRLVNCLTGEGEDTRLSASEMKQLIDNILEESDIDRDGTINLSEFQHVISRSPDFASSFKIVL
Sequence of Glutathione peroxidase 1 (Homo sapiens) (P07203 whole entry, looked up): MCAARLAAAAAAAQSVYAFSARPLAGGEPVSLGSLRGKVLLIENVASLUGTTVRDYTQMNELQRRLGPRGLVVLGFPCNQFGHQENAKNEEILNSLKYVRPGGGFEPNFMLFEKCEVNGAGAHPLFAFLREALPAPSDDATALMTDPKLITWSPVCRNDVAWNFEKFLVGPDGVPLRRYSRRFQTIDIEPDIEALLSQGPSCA
Sequence of Phospholipid hydroperoxide glutathione peroxidase GPX4 (Homo sapiens) (P36969 whole entry, looked up): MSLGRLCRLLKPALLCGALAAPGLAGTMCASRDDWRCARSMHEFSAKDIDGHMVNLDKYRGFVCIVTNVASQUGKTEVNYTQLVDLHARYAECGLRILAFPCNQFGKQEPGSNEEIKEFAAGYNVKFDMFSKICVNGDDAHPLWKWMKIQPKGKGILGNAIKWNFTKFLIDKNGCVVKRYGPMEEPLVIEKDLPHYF

As to `C#Cc1cccc(Nc2ncnc3cc4c(cc23)OCCOCCOCCO4)c1`, the Potency entry in [1], in assay [2], in [3], in assay [4], in assay [5] and in assay [6] was “inactive” in each case. Further, the figures for the Z-AUC in assay [7], in assay [7] (setting [10]) and in assay [7] (measured here: PEO4 Z-AUC) were 0.644 (inactive), 0.664 and 0.297, respectively.

Take `CC(C)C(N)C(=O)OCC(CO)OCn1cnc2c(=O)[nH]c(N)nc21` (stereo unspecified): the Potency entry in assay [1], in assay [2], in assay [3], in assay [8], in [4] and in assay [5] was “inactive” throughout. Moreover, in assay [6], the Potency entry was “inactive”. Besides, the Z-AUC was 0.614 (inactive) in [7], 1.06 in assay [7] (setting [10]) and 1.36 in assay [7] (measured here: PEO4 Z-AUC).

Take `O=C1NC(=O)/C(=C\c2ccc3nccc(-c4ccncc4)c3c2)S1`: the Potency was 1160 nM (active) in assay [1], 1460 nM (active) in [2], 326 nM (active) in assay [8] and 366 nM (active) in assay [4].

For `C[C@@H]1N=C(N)NC(N(C)C)=N1`, the Potency result in assay [1], in assay [2], in [3], in assay [8], in [4] and in [5] was “inactive” each time. The Potency result in [6] was “inactive”. Moreover, the results for the Z-AUC in [7], in [7] (setting [10]) and in [7] (measured here: PEO4 Z-AUC) were 1.33 (inactive), 1.06 and 1.03, respectively.

Regarding `Cc1ccc(NS(=O)(=O)c2cc3c(cc2NCCO)NC(=O)CC3)cc1C`, the Potency entry in [1], in [2], in [8] and in [5] was “inactive” in each case. For the same molecule, in assay [9], the result was inactive.

`O=C(NOCCO)c1cc(CN2OCCCC2=O)c(F)c(F)c1Nc1ccc(I)cc1F`: the Potency entry in assay [1], in assay [2], in [3], in assay [8] and in [5] was “inactive” throughout. Besides, the Z-AUC in assay [7] is -1.18 (inactive); in assay [7] (setting [10]), -0.961; in assay [7] (measured here: PEO4 Z-AUC), -1.01.

With `CC(N)C1CCC(C(=O)Nc2ccncc2)CC1` (stereo unspecified), the Potency result in [1], in assay [2], in assay [8] and in assay [4] was “inactive” in each case.

Turning to `[2H]C([2H])([2H])C(OC(=O)[C@H](C)N[P@](=O)(OC[C@H]1O[C@@H](n2ccc(=O)[nH]c2=O)[C@](C)(F)[C@@H]1O)Oc1ccccc1)C([2H])([2H])[2H]`, the Potency entry in [1], in assay [2], in assay [8] and in [4] was “inactive” throughout.

In the case of `C[C@]1(C(=O)Nc2ccc(F)nc2)CCCN1c1nc(Nc2cc(C3CC3)[nH]n2)c2cccn2n1`, the Potency in [1] was 2060 nM (active); in assay [2], 2910 nM (active); in assay [8], 1840 nM (active); in [4], 920 nM (active).

For the molecule `O=C1CCCC2=C1C(c1ncccc1Br)N=C(Nc1nc3ccccc3o1)N2` (stereo unspecified), the Potency result in assay [1], in assay [2] and in [5] was “inactive” throughout. In addition, the outcome in assay [9] was inactive.

With `CCOC(=O)c1cc2ccc(O)cc2oc1=O`, the Potency entry in [1], in assay [2], in [8] and in assay [4] was “inactive” throughout.

Turning to `CC1CN(CC(=O)Nc2ccc3c(c2)Cc2cccc(-c4cc(=O)cc(N5CCOCC5)o4)c2S3)CC(C)O1` (stereo unspecified), the Potency result in assay [1] and in assay [2] was “inactive” each time.

As to `Cc1cc(N2CCOCC2)cc2[nH]c(-c3c(NCC(O)c4cccc(Cl)c4)cc[nH]c3=O)nc12` (stereo unspecified), the Potency in [1] was 2060 nM (active); in assay [2] it was 5800 nM (active); in [8], 1640 nM (active); in assay [4], 1460 nM (active).

Turning to `Nc1ncnc2c1nc(Cl)n2C1O[C@H](CO)[C@@H](O)[C@H]1O` (stereo partly specified), the Potency in assay [1] was 2910 nM (active); in [2], 1840 nM (active); in assay [8], 2590 nM (active); in assay [4] it was 1840 nM (active).

`Cc1ccc(NS(=O)(=O)c2cc3c(cc2NC(C)CO)NC(=O)CC3)cc1C` (stereo unspecified): the Potency entry in assay [1], in assay [2] and in [5] was “inactive” each time. Further, the result in assay [9] was inactive.

In the case of `O=C(NOCCO)c1ccc2cncn2c1Nc1ccc(I)cc1F`, the Potency entry in assay [1], in [2], in [3] and in assay [5] was “inactive” throughout. In addition, the Z-AUC in [7] was 1.17 (inactive); in assay [7] (setting [10]), 0.484; in assay [7] (measured here: PEO4 Z-AUC) it was 0.455.

Turning to `OCCn1cc(-c2ccc3c(c2)CC/C3=N\O)c(-c2ccncc2)n1`, the Potency result in assay [1], in assay [2], in assay [3], in assay [5] and in [6] was “inactive” throughout. The Z-AUC in [7] is 2.52 (inactive); in [7] (setting [10]), 1.44; in assay [7] (measured here: PEO4 Z-AUC), 1.33.

With `C[C@H]1COCCN1c1cc(C2(S(=O)(=O)C3CC3)CC2)nc(-c2ccc(NC(=S)NCCO)cc2)n1`, the Potency in [1] was 103 nM (active); in [2], 731 nM (active); in assay [3] it was 208 nM (active); in assay [8] it was 59 nM (active); in assay [4] it was 93.4 nM (active). The Potency result in [5] was “inactive”. Besides, the Z-AUC in assay [7] is -1.32 (inactive); in assay [7] (setting [10]), -1.07; in assay [7] (measured here: PEO4 Z-AUC), -1.96.

Take `CN1CCC(c2c(O)cc(O)c3c(=O)cc(-c4ccccc4Cl)oc23)C(O)C1` (stereo unspecified): the Potency in assay [1] was 231 nM (active); in assay [2] it was 517 nM (active); in [8], 291 nM (active); in [4] it was 259 nM (active).

Regarding `CN(C)CC1CCn2cc(c3ccccc32)C2=C(C(=O)NC2=O)c2cn(c3ccccc23)CCO1` (stereo unspecified), the Potency result in assay [1] and in assay [2] was “inactive” in each case. Further, the Potency in [8] was 13000 nM (active); in [4] it was 16400 nM (active).

Regarding `CN1CCN(Cc2ccc(Nc3ncc(Cl)c(Nc4ccccc4S(=O)(=O)N(C)C)n3)cc2)CC1`, the Potency was 59.6 nM (active) in assay [1]; 66.8 nM (active) in assay [2]; 151 nM (active) in [3]; 24.1 nM (active) in [8]; 15.2 nM (active) in assay [4]; 79.6 nM (active) in assay [7]. Also, in assay [5], the outcome was “inactive [at 9.52 µM]”. Further, the results for the Z-AUC in assay [7] (setting [10]) and in assay [7] (measured here: PEO4 Z-AUC) were -1.68 and -1.52, respectively.

These data come from PubChem BioAssay (NCATS).
